Test results published in PubChem BioAssay AID1789 (The Scripps Research Institute Molecular Screening Center, 2009).
Screen size: about 290,000 compounds; about 2,700 (0.93%) were called active.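 Rule for the calls: active = inhibition above the screen-wide mean plus 3 SD, computed separately per campaign (cut at about 16% in these data); inactive = the rest.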 The full list was thinned out, with actives kept by preference.

These compounds were tested on Heat shock protein HSP 90 (rabbit reticulocyte lysate; luciferase refolding) (assay: inhibitors of HSP90 chaperone activity – cell lysate, luminescence, primary screen (AID 1789;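 note: 0% = DMSO wells and 100% = 60 µM geldanamycin wells; inhibitors lower the luminescence because luciferase stays unfolded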)). Details: 3 h, at 5.6 µM, active compounds read high.
In the case of `C=CCOc1c(Br)cc(/C=N\n2nnnc2N)cc1OC`, the inhibition is reported as 6.06% (inactive). For `COc1cc(/C=N/NC(=O)c2ccc(N3CCCC3=O)cc2)ccc1O`, the inhibition was -0.72% (inactive). For `COC(=O)c1ccc(Nc2ncnc3sccc23)cc1`, the inhibition was -0.64% (inactive). For `O=[N+]([O-])c1ccc(N=Cc2c(O)ccc3ccccc23)cc1`, the inhibition was 2.1% (inactive). `Cc1cccc(C(=O)OC(C)CN2CCCC2)c1` (centres undefined) was tested, and the inhibition was 0.74% (inactive). `Cc1ccc(-c2cn3cc([N+](=O)[O-])ccc3n2)cc1` was tested, and the inhibition was 26.2% (active). `CC(NC(=O)c1ccco1)c1ccc2c(c1)OCO2` (centres undefined) was tested, and the inhibition was -2.76% (inactive). For `CC1CN(C(=S)SCC(=O)c2ccccc2)CC(C)O1` (centres undefined), the inhibition was 1.9% (inactive). In the case of `CC1CC(C)CN(CCCNC(=O)Cn2ncc3c([nH]c4ccccc43)c2=O)C1` (centres undefined), the inhibition is reported as 2.52% (inactive). For `CCCOc1ccccc1C(=O)NCCCC(=O)O`, the inhibition was 1.45% (inactive). With `CCOc1c(Br)cc(/C=C2\C(=O)N(CCC#N)N=C2C)cc1OC` the inhibition was 32.1% (active). `Cc1ccc(S(=O)(=O)NCC(=O)N2CCOCCOCCOCCOCC2)cc1` was tested, and the inhibition was -3.1% (inactive). `COc1ccccc1-c1cnn2c(N3CCOCC3)cc(C)nc12` was tested, and the inhibition was 3.53% (inactive). In the case of `CCOc1ccc(OCc2ccc(C(=O)Nc3cccc(C)n3)o2)cc1`, the inhibition is reported as 16.8% (active). For `O=C(Nc1ncc2c(n1)CC(c1ccco1)CC2=O)c1ccc(Cl)cc1` (centres undefined), the inhibition was 1.31% (inactive). For `Cc1cc(NC(=O)c2ccccc2C)no1`, the inhibition was 1.41% (inactive). `Clc1ccc(Nc2nc(-c3cccs3)cs2)nc1` was tested, and the inhibition was 6.93% (inactive). With `CCCCN(C)CCNC(=O)C1CCCN(S(=O)(=O)c2cccc3nsnc23)C1` (centres undefined) the inhibition was -6.58% (inactive). `COCc1cc(=O)[nH]c2cc(NC(=O)C(F)(F)F)c(C)cc12` was tested, and the inhibition was 43.6% (active). `CCOC(=O)C1CCN(S(=O)(=O)c2c(C)noc2C)CC1` was tested, and the inhibition was -1.41% (inactive). In the case of `S=c1[nH]nc(/C=C/c2ccccc2)o1`, the inhibition is reported as -3.77% (inactive). `O=C(NCCCN1CCCC1=O)C(=O)NCC1OCCN1S(=O)(=O)c1ccc(Br)cc1` (centres undefined) was tested, and the inhibition was -3.67% (inactive). `CC(C)(C)NCc1cc(Br)ccc1OC1CCCC1` was tested, and the inhibition was -2.93% (inactive). `S=c1[nH]c(-c2cccs2)cn1-c1ccccc1` was tested, and the inhibition was 8.66% (inactive). In the case of `CCS(=O)(=O)c1cc([N+](=O)[O-])c(Sc2ccccc2N)s1`, the inhibition is reported as 20.8% (active). `CCCCCCC(=O)Nc1nc(C)c(-c2csc(Nc3cc(Cl)ccc3OC)n2)s1` was tested, and the inhibition was 4.86% (inactive). `CCCN1C2CCCC1CC(NC(=O)NC13CC4CC(CC(C4)C1)C3)C2` (centres undefined) was tested, and the inhibition was 2.81% (inactive). In the case of `CCOC(=O)N1CCN(C(=O)COCc2cc(-c3ccc4c(c3)OCO4)on2)CC1`, the inhibition is reported as -2.54% (inactive). For `Cc1ccc(-n2c(C)cc(C(=O)CN3C(=O)C(=O)N(C4CCCC4)C3=O)c2C)cc1`, the inhibition was -3.59% (inactive). For `Cc1nc(COc2cc3oc(=O)cc(C)c3cc2Cl)cs1`, the inhibition was 1.76% (inactive). For `COc1ccccc1CNS(=O)(=O)c1c(C)[nH]c(C)c1C(=O)N1CCCCC1`, the inhibition was -3% (inactive). `CCN(C(=O)c1cc([N+](=O)[O-])ccc1NCc1cccnc1)c1ccccc1` was tested, and the inhibition was -2.39% (inactive). With `CCOC(=O)C1=C(c2ccc(OC)cc2)C(=O)c2ccccc2C1=O` the inhibition was 87.2% (active). For `O=C1CCC(Cc2ccccc2)N1` (centres undefined), the inhibition was 0.74% (inactive). In the case of `O=c1c([N+](=O)[O-])cc(C(F)(F)F)cn1Cc1cccc(Cl)c1`, the inhibition is reported as 0.02% (inactive). With `O=C(Cn1nc(C(=O)O)c2ccccc2c1=O)Nc1ccc(F)cc1` the inhibition was 0.16% (inactive). In the case of `COc1ccc(NC(=S)N2N=CCC2c2ccccc2)cc1` (centres undefined), the inhibition is reported as 16.8% (active). `COc1ccc(NC(=O)N2CCCC2C(=O)NCc2ccccc2Cl)cc1` (centres undefined) was tested, and the inhibition was -3.61% (inactive). For `COc1ccc(Cc2cc(-c3ccc(F)cc3)n[nH]c2=O)cc1`, the inhibition was -1.15% (inactive). `O=c1oc(-c2ccccc2NS(=O)(=O)c2ccc(Cl)cc2)nc2ccccc12` was tested, and the inhibition was 0.82% (inactive). For `CCC1Oc2ccccc2N(CC(=O)NCCCN2CCN(CC)CC2)C1=O` (centres undefined), the inhibition was -0.16% (inactive). `COc1ccc(/C=C/c2noc(-c3ccccc3OC(C)=O)n2)cc1` was tested, and the inhibition was 24.5% (active). For `CCC(C)(C)n1nnnc1C(c1ccc(OC)c(OC)c1)N1CCN(C(=O)c2ccco2)CC1` (centres undefined), the inhibition was -0.49% (inactive). With `COc1cc2c(cc1OC)C(c1ccccc1Br)NC(=O)C2` (centres undefined) the inhibition was -0.82% (inactive). `CCCS(=O)(=O)N1CCCC(C(=O)NCc2ccco2)C1` (centres undefined) was tested, and the inhibition was -2% (inactive). In the case of `Cc1cc(C2=NNC(=Nc3ccc(S(=O)(=O)N4CCOCC4)cc3)SC2)c(C)n1CC1CCCO1` (centres undefined), the inhibition is reported as 1.56% (inactive). For `O=C(Nc1ccccc1)c1ccc2c(c1)OCCCO2`, the inhibition was 31.5% (active). In the case of `COc1ccc2cc(S(=O)(=O)Nc3ccccn3)ccc2c1`, the inhibition is reported as -2.45% (inactive). For `CC(C)C[C@H](NC(=O)N1CCn2c1nc1ccccc12)C(=O)NC1CC1`, the inhibition was -4.43% (inactive).
